According to PubChem BioAssay (NCATS):
Inconclusive results are not listed. Calls of active or inactive are those of the source. The call rests on the fitted dose curve; in most records, active means well fitted curve in the direction sought with a large enough effect; inconclusive means small, poorly fitted or top-dose-only effect, or another doubt; inactive means no such curve, though single readings can be large; an effect the other way counts as inactive or inconclusive.

Legend:
[1] = Quantitative High-Throughput drug screen in 47 multiple myeloma cell lines against the NCATS MIPE library collection: FR4_PLB cell viability assay (AID 1918924; further: nearly all actives have a fitted effect of over 35% in size)
In short: (§1)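 Myeloma cells (500 per well) were exposed to MIPE 4.0 compounds by pin transfer and incubated 48 hours at 37C, 5% CO2. Viability was read as ATP by CellTiter-Glo luminescence, normalised to DMSO (100%) and media-only (0%) wells.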

[2] = Quantitative High-Throughput drug screen in 47 multiple myeloma cell lines against the NCATS MIPE library collection: Delta47_JCRB cell viability assay (AID 1918925; further: nearly all actives have a fitted effect of over 45% in size)
In short: (§2)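 qHTS of the MIPE 4.0 collection: 500 myeloma cells/well, 48 h drug exposure at 37C in 5% CO2, then CellTiter-Glo for 5 min at room temperature before luminescence reading.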

[3] = Quantitative High-Throughput drug screen in 47 multiple myeloma cell lines against the NCATS MIPE library collection: EJM_DSMZ cell viability assay (AID 1918926; further: nearly all actives have a fitted effect of over 30% in size)
In short: as §2

[4] = Quantitative High-Throughput drug screen in 47 multiple myeloma cell lines against the NCATS MIPE library collection: AMO1_DSMZ cell viability assay (AID 1918927; further: nearly all actives have a fitted effect of over 30% in size)
In short: as §2

[5] = Quantitative High-Throughput drug screen in 47 multiple myeloma cell lines against the NCATS MIPE library collection: Karpas620_DSMZ cell viability assay (AID 1918959); further: nearly all actives have a fitted effect of over 30% in size
In short: as §1

[6] = Quantitative High-Throughput drug screen in 47 multiple myeloma cell lines against the NCATS MIPE library collection: KMM1_JCRB cell viability assay (AID 1918960); further: nearly all actives have a fitted effect of over 30% in size
In short: (§3)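 Viability screen: myeloma cells (500/well) incubated 48 h at 37 °C, humidified 5% CO2, with pinned library compounds; CellTiter-Glo added, luminescence read; DMSO wells set 100%, medium-only wells 0%.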

[7] = Quantitative High-Throughput drug screen in 47 multiple myeloma cell lines against the NCATS MIPE library collection: KHM11_PLB cell viability assay (AID 1918962); further: nearly all actives have a fitted effect of over 35% in size
In short: as §1

[8] = Quantitative High-Throughput drug screen in 47 multiple myeloma cell lines against the NCATS MIPE library collection: JIM3_ECACC cell viability assay (AID 1918963; further: nearly all actives have a fitted effect of over 35% in size)
In short: as §1

[9] = Quantitative High-Throughput drug screen in 47 multiple myeloma cell lines against the NCATS MIPE library collection: INA6_PLB cell viability assay (AID 1918965; further: nearly all actives have a fitted effect of over 55% in size)
In short: (§4)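 CellTiter-Glo ATP luminescence gave viability after 48 h compound treatment at 37C of 500 multiple myeloma cells per well. Normalisation used DMSO-only wells as 100% and media-only wells as 0% viability; primary qHTS of approved and investigational drugs.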

[10] = Quantitative High-Throughput drug screen in 47 multiple myeloma cell lines against the NCATS MIPE library collection: H1112_PLB cell viability assay (AID 1918967; further: nearly all actives have a fitted effect of over 30% in size)
In short: as §2

[11] = Quantitative High-Throughput drug screen in 47 multiple myeloma cell lines against the NCATS MIPE library collection: KMS27_JCRB cell viability assay (AID 1918970); further: nearly all actives have a fitted effect of over 30% in size
In short: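 CellTiter-Glo luminescence after 48 h drug exposure at 37 °C; 500 cells/well, 1536-well format, pin-tool compound addition; DMSO = 100%, media-only = 0% viability.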

[12] = Quantitative High-Throughput drug screen in 47 multiple myeloma cell lines against the NCATS MIPE library collection: KMS12BM_JCRB cell viability assay (AID 1918971); further: nearly all actives have a fitted effect of over 35% in size
In short: as §2

[13] = Quantitative High-Throughput drug screen in 47 multiple myeloma cell lines against the NCATS MIPE library collection: KMS12PE_JCRB cell viability assay (AID 1918972); further: nearly all actives have a fitted effect of over 30% in size
In short: as §4

[14] = Quantitative High-Throughput drug screen in 47 multiple myeloma cell lines against the NCATS MIPE library collection: KMS20_JCRB cell viability assay (AID 1918973); further: nearly all actives have a fitted effect of over 45% in size
In short: as §2

[15] = Quantitative High-Throughput drug screen in 47 multiple myeloma cell lines against the NCATS MIPE library collection: ARP1_JJKsccF8 cell viability assay (AID 1918928; further: nearly all actives have a fitted effect of over 40% in size)
In short: as §3

[16] = Quantitative High-Throughput drug screen in 47 multiple myeloma cell lines against the NCATS MIPE library collection: ARD_JJKsccE7 cell viability assay (AID 1918929)
In short: as §2

[17] = Quantitative High-Throughput drug screen in 47 multiple myeloma cell lines against the NCATS MIPE library collection: JIM1_ECACC cell viability assay (AID 1918964)
In short: as §2

[18] = Quantitative High-Throughput drug screen in 47 multiple myeloma cell lines against the NCATS MIPE library collection: JJN3_DSMZ cell viability assay (AID 1918966; further: nearly all actives have a fitted effect of over 50% in size)
In short: as §2

[19] = Quantitative High-Throughput drug screen in 47 multiple myeloma cell lines against the NCATS MIPE library collection: Karpas417_ECACC cell viability assay (AID 1918961); settings: Karpas417 myeloma viability, CellTiter-Glo ATP luminescence, 48 h; viability (% of DMSO): at 45.8 µM (top of the series)
In short: as §4

[20] = Quantitative High-Throughput drug screen in 47 multiple myeloma cell lines against the NCATS MIPE library collection: Karpas25_ECACC cell viability assay (AID 1918968; further: nearly all actives have a fitted effect of over 35% in size)
In short: as §2

Measured: Potency
Potency means the concentration at half of the fitted maximal effect.

CN1[C@@H]2CCC[C@@H]1CC(NC(=O)c1nn(C)c3ccccc13)C2 (stereo not given in full)
inactive: [1] | [2] | [3] | [4] | [5] | [6] | [7] | [8] | [9] | [10] | [11] | [12] | [13]

CN1C[C@H]2c3ccccc3Oc3ccc(Cl)cc3[C@@H]2C1
inactive: [1] | [2] | [3] | [8] | [10] | [12] | [14]

O=C1c2c(O)cc(O)cc2O[C@H](c2cc(O)c(O)c(O)c2)[C@H]1O
inactive: [2] | [16] | [6] | [7] | [8] | [11] | [13]
active: [1] 26.4 µM | [3] 1.66 µM | [15] 11.8 µM | [17] 5.9 µM | [18] 16.6 µM

CC(C)(C)OC(=O)N[C@H]1CCCCCC=C[C@@H]2C[C@@]2(C(=O)NS(=O)(=O)C2CC2)NC(=O)[C@@H]2C[C@@H](OC(=O)N3Cc4cccc(F)c4C3)CN2C1=O
inactive: [1] | [2] | [3] | [4] | [7] | [8] | [10] | [11] | [12] | [14]
active: [13] 13.2 µM

CCOC(=O)C1=C(N)Oc2ccc(Br)cc2C1C(C#N)C(=O)OCC (stereo not given)
active: [1] 20.9 µM | [2] 14.8 µM | [3] 20.9 µM | [5] 18.7 µM | [6] 16.6 µM | [19] 8.33 µM | [7] 20.9 µM | [8] 23.5 µM | [9] 18.7 µM | [18] 20.9 µM | [10] 16.6 µM | [20] 20.9 µM | [11] 18.7 µM | [12] 18.7 µM | [13] 18.7 µM

O=C(OCC#CCSc1nnc(-c2cccc3ccccc23)o1)c1cc2ccccc2s1
active: [3] 23.5 µM | [12] 16.6 µM
inactive: [1] | [2] | [5] | [6] | [7] | [8] | [17] | [9] | [10] | [11] | [13]

CC(C)=CC[C@@H](O)C1=CC(=O)c2c(O)ccc(O)c2C1=O
active: [1] 0.662 µM | [2] 8.33 µM | [3] 0.418 µM | [4] 4.18 µM | [5] 9.35 µM | [19] 1.18 µM | [8] 16.6 µM | [9] 0.296 µM | [20] 5.26 µM | [11] 20.9 µM | [12] 0.935 µM | [13] 18.7 µM | [14] 14.8 µM

Cc1ccc(F)c(NC(=O)Nc2ccc(-c3cccc4[nH]nc(N)c34)cc2)c1
active: [1] 14.8 µM | [2] 13.2 µM | [4] 10.5 µM | [16] 3.32 µM | [5] 20.9 µM | [6] 4.18 µM | [7] 8.33 µM | [8] 7.43 µM | [17] 1.87 µM | [9] 16.6 µM | [18] 18.7 µM | [10] 10.5 µM | [11] 10.5 µM | [12] 26.4 µM | [13] 8.33 µM

CC(C)(C)NC(=O)Nc1cccc(Nc2ncc(F)c(NC(C)(C)CO)n2)c1
inactive: [1] | [3] | [5] | [10] | [12] | [14]
active: [4] 14.8 µM | [8] 13.2 µM | [9] 18.7 µM | [13] 3.32 µM

Clc1cc(Cl)cc(CNc2ncncc2-c2ccc3c(c2)OCO3)c1
active: [1] 14.8 µM | [2] 11.8 µM | [4] 7.43 µM | [16] 16.6 µM | [8] 16.6 µM | [9] 16.6 µM | [11] 18.7 µM

CC[C@H]1OC(=O)[C@H](C)[C@@H](O[C@H]2C[C@@](C)(OC)[C@@H](O)[C@H](C)O2)[C@H](C)[C@@H](O[C@@H]2O[C@H](C)C[C@H](N(C)C)[C@@H]2O)[C@](C)(O)C[C@@H](C)CN(C)[C@H](C)[C@@H](O)[C@]1(C)O
inactive: [1] | [3] | [4] | [15] | [16] | [5] | [6] | [8] | [10] | [20] | [12] | [13]

CNC1CCC(N(Cc2cccc(-c3ccncc3)c2)C(=O)c2sc3c(F)ccc(F)c3c2Cl)CC1 (stereo not given)
active: [1] 14.8 µM | [2] 16.6 µM | [4] 23.5 µM | [16] 29.6 µM | [5] 16.6 µM | [6] 18.7 µM | [7] 0.469 µM | [8] 16.6 µM | [17] 14.8 µM | [9] 8.33 µM | [10] 18.7 µM | [11] 18.7 µM | [13] 10.5 µM | [14] 1.48 µM

COc1ccc(C2Sc3ccccc3N(CCN(C)C)C(=O)C2OC(C)=O)cc1 (stereo not given)
inactive: [1] | [2] | [16] | [5] | [6] | [7] | [8] | [18] | [10] | [20] | [13] | [14]
active: [12] 2.64 µM
